In the library only some 3.5% were active in any assay of this set; here they are far more common.
Mtb FBA inh – inhibitors of M. tuberculosis fructose-bisphosphate aldolase. P9WQA3. purified M. tuberculosis FBA, fluorescence read-out. inhibition, % at 1 µM. 2.3% of 360,000 active. AID 588726;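 also: 0% = vehicle and 100% = reference inhibitor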
Target sequence (P9WQA3 whole entry, looked up): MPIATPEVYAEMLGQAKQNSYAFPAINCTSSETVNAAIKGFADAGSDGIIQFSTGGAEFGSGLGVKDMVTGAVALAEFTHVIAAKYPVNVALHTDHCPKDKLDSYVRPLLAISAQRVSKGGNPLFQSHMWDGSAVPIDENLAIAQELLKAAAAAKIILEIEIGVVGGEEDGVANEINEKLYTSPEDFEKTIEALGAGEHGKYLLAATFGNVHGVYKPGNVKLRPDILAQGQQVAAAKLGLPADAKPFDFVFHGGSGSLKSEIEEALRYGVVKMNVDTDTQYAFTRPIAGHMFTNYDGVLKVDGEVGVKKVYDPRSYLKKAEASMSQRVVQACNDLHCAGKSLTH
Rv3671c protease – Rv3671c (M. tuberculosis) protease inhibition; inhibition, % at 5.96 µM; 0.048% of 320,000 active; P9WHR9; in the data active = inhibition above about 38%;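 also: extracellular domain of Rv3671c used as enzyme; 0% = enzyme with DMSO and 100% = no enzyme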
GDH-TPI counter-1 – inhibits GDH-TPI coupling enzymes, artifact for Mtb FBA screen; GDH-TPI coupled enzyme counterscreen, NADH absorbance; inhibition, % at 4.8 µM; 1.2% of 360,000 active; AID 588335; in the data active = inhibition above about 30%;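 also: 0% = DMSO wells and 100% = wells lacking the enzyme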
Mtb UGM inh – blocks M. tuberculosis UGM enzyme. P9WIQ1. purified UGM, fluorescence polarization probe displacement. inhibition, % at 10 µM. 0.06% of 320,000 active; in the data active = inhibition above about 10%, passing the limit was not always enough
Mtb hypoxia inh – Mtb hypoxia fluorescent reporter inhibition | M. tuberculosis hypoxia-regulated fluorescent reporter, fluorescence | AID 1159583 | 0.1% of 300,000 active | fluorescence inhibition, % (no concentration beside the values); in the data active = fluorescence inhibition mostly above about 23%, no sharp cut-off; inactive = mostly below about 17%
FadD28 FP inh – inhibitors of Mycobacterium tuberculosis FadD28 bisubstrate binding | 0.22% of 360,000 active | inhibition, % at 12.5 µM | FadD28 bisubstrate probe binding, fluorescence polarization | AID 588549; in the data active = inhibition above about 8.5%, passing the limit was not always enough
Mtb FBA confirm – confirmation of M. tuberculosis fructose-bisphosphate aldolase inhibitors; shares compounds with Mtb FBA inh; purified M. tuberculosis FBA, fluorescence read-out; AID 651616; inhibition, % at 1 µM; 78% of 5,600 active;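 also: 0% = vehicle wells and 100% = reference inhibitor wells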
GDH-TPI counter-2 – GDH-TPI inhibition counter-screen for FBA inhibitors; shares compounds with Mtb FBA inh; 81% of 5,600 active; inhibition, % at 1 µM; GDH-TPI coupled enzyme counterscreen, fluorescence; AID 652141; in the data active = inhibition above about 10%
GDH-TPI dose – counter-screen for M. tuberculosis FBA inhibitors: GDH-TPI dose response. shares compounds with Mtb FBA inh. GDH-TPI coupled enzyme assay, fluorescence, artifact counterscreen. IC50, µM. 79% of 170 active. AID 652145; call rule not given here
Numbers without * were called inactive; u = inconclusive; x = no result shown; + = active, no number. Rule as the data show it, unless noted: active = inhibition above about 27%; inactive = the rest.

SMILES	Mtb FBA inh	Rv3671c protease	GDH-TPI counter-1	Mtb UGM inh	Mtb hypoxia inh	FadD28 FP inh	Mtb FBA confirm	GDH-TPI counter-2	others
c1ccc2c(N3CCCCC3)nc(N3CCOCC3)nc2c1	10.8	3.7	12.7	0.6	9.4	1.4	x	x
COc1ccc(C(=O)N/N=C/c2cc3ccccc3[nH]c2=O)cc1	39.7*	21.2	50.0*	0.5	x	-4.5	126.5*	106.5*
CCCOc1ccc(-c2cc(C(=O)NCC3CCCO3)c3ccccc3n2)cc1 (centres undefined)	28.0*	-5.9	13.9	-3.8	x	-0.4	176.7*	153.6*
CNc1cncc(-c2ccc(OC)cc2OC)n1	52.1*	x	23.4	x	x	0.2	3.8	2.4
O=C1NC(=Nc2ccccc2)SC1=Cc1cccs1	x	x	x	x	4.8	x	x	x
Cc1cc(=O)oc2cc(NC(=O)c3cc4ccccc4o3)ccc12	x	-0.2	x	-1.7	x	x	x	x
O=[N+]([O-])c1cc2c(cc1C=NNc1nc(Nc3ccccc3)nc(N3CCCCC3)n1)OCO2	x	x	x	x	-2.4	x	x	x
O=C(CN1CCCc2ccccc21)NN=Cc1c(O)ccc2ccccc12	x	x	x	x	15.3	x	x	x
CCc1cccc(NC(=S)Nc2cccc3ccccc23)c1	46.1*	5.6	7.4	2.4	-4.7	-1.5	86.1*	76.7*
O=C(COc1cccc(Br)c1)NN=CC(=O)c1ccccc1	x	x	x	x	9.1	x	x	x
COc1ccc(C=NNC(=O)c2cc(-c3ccccc3)nc3ccccc23)cc1O	x	x	x	x	7.5	x	x	x
COc1c2ccoc2nc2c(OC)cccc12	55.2*	0.9	14.2	-2.5	24.1	-1.0	112.8*	97.0*
CC(NC(=O)c1nc[nH]c1C(=O)NCCCCCNC(=O)OC(C)(C)C)C(=O)OCc1ccccc1 (centres undefined)	x	x	x	x	20.8	x	x	x
CC(C)C(NC(=O)c1ccc2c(c1)OCO2)C(=O)N/N=C/c1cccs1 (centres undefined)	0.3	0.2	14.8	0.8	x	u	x	x
CCOc1c2ccc(C(=O)NCCCCc3ccccc3)cc2nn1C	60.0*	-4.0	10.3	5.6	3.8	-0.4	2.8	0.3
COc1cc(OC)c(C=NNC(N)=S)cc1Br	x	x	x	x	25.5	x	x	x
COc1cc(CCCN2C(=O)C(=O)NCC2Cc2ccc(O)cc2)cc(OC)c1OC (centres undefined)	x	x	x	x	20.0	x	x	x
CCCCn1c(N)c(N(CC(C)C)C(=O)CSc2n[nH]c(-c3ccc(C)cc3)n2)c(=O)[nH]c1=O	67.1*	3.3	13.8	-1.3	-1.1	-2.8	69.5*	44.3*
O=[N+]([O-])c1cccc(C=NN=C2c3ccccc3-c3ccccc32)c1	30.0*	x	9.5	x	x	-1.8	143.9*	108.6*
Cc1cccn2c(=O)c3cc(C(=O)NC4CCCCC4)c(=N)n(CCN4CCOCC4)c3nc12	67.2*	-4.4	1.3	3.0	-10.0	-0.8	42.9*	40.6*
CCCCn1nc2cc(C(=O)NC[C@@H]3CCCO3)ccc2c1OCC	62.7*	-0.4	4.9	-1.4	x	-1.6	124.5*	95.2*
CC(C)c1ccc(C=NNC(=O)c2cccc(S(=O)(=O)N3CCOCC3)c2)cc1	x	x	x	x	-3.6	x	x	x
Cc1ccc(-c2nnc(-c3ccc4c(c3)OCO4)o2)cc1	27.0*	5.4	11.2	-2.1	-0.7	-2.9	74.8*	55.0*
COc1ccc(-c2ncccc2O)cc1	40.2*	1.9	0.5	-0.7	10.9	-0.3	87.7*	91.5*
CCCCNC(=O)c1ccc2c(OCC)n(CCCC)nc2c1	65.0*	5.7	-2.6	-3.4	8.3	-2.3	93.1*	60.9*
SMILES	Mtb FBA inh	Rv3671c protease	GDH-TPI counter-1	Mtb UGM inh	Mtb hypoxia inh	FadD28 FP inh	Mtb FBA confirm	GDH-TPI counter-2	others
CNC(=O)c1cc2c(ccc3ccccc32)o1	50.6*	-4.7	10.9	1.9	5.1	-0.7	127.5*	102.3*
Cc1nccc(-c2ccc3c(c2)OCO3)n1	28.7*	-10.5	9.2	0.9	3.8	1.0	68.4*	48.1*
O=C(NN=Cc1ccccc1C(=O)O)c1ccccc1Br	x	x	x	x	-1.0	x	x	x
COP(=O)(OC)c1nc(-c2ccccc2)oc1N1CCOCC1	88.8*	-0.3	-3.3	5.1	3.8	-2.3	82.9*	55.5*
Cc1ccc(C=NNC(=O)CN2CCN(Cc3ccccc3)CC2)o1	x	x	x	x	3.9	x	x	x
NC(=O)C1CCN(C(=O)COc2ccc3c4c(c(=O)oc3c2)CCCC4)CC1	78.7*	-1.8	23.5	5.2	x	-2.4	166.3*	135.6*
COCCCn1c(=N)c(C(N)=S)cc2c(=O)n3cccc(C)c3nc21	73.1*	12.8	9.9	-1.3	10.1	-6.7	57.4*	42.1*
OCCNc1c2ccccc2nc2c(F)c(F)c(F)c(F)c12	71.5*	0.8	2.2	-1.8	9.1	-0.5	+	+
O=C(CNC(=O)c1ccccc1F)NN=Cc1cc(Br)ccc1OCc1ccccc1	x	x	x	x	1.1	x	x	x
CCCCn1nc2cc(C(=O)NCC3CC3)ccc2c1OCC	87.7*	-2.5	6.9	-1.8	8.1	1.0	144.1*	116.0*
Cc1cc(OCC(=O)NCc2cccnc2)c2c3c(c(=O)oc2c1)CCCC3	105.5*	-5.3	3.7	1.1	11.6	-2.7	54.9*	36.9*
N=C1/C(=C/c2ccc(Br)o2)C(=O)N=C2SC(CC(=O)N3CCCC3)=NN12	-5.4	-36.5	25.0	0.9	-0.7	-1.4	x	x
COc1cccc(C=NNc2nccnc2Cl)c1O	x	x	x	x	2.4	x	x	x
COc1ccccc1C=NNC(=O)c1c(C)nc2ccc(Cl)cn12	x	x	x	x	2.5	x	x	x
CCOC(=O)c1[nH]c2ccc(OC)cc2c1NC(=O)CN1CCC2(CC1)OCCO2	46.8*	-0.3	9.9	-3.2	5.5	-0.2	134.0*	104.4*
CCCOc1ccc(C2=CC(=O)CC(c3ccc(OC)cc3)C2)cc1 (centres undefined)	x	x	x	x	13.5	x	x	x
CCOC(=O)c1sc2nc(CC(=O)OC)nc(NCc3ccc(F)cc3)c2c1C	31.6*	0.5	16.9	-1.0	8.9	1.1	+	148.0*
COc1cccc(C2c3[nH]c4ccccc4c3C[C@H]3C(=O)N(CCCO)CC(=O)N23)c1OC (some centres undefined)	-0.8	-4.4	5.7	-1.1	8.0	0.2	x	x
CSc1ccc(/C=C/C(=O)OCC(=O)NCC2CCCO2)cc1 (centres undefined)	45.2*	-3.0	30.0	x	10.2	-2.9	52.7*	49.3*

Compound activity as filed in PubChem.
